Shown are actives, neighbours in structure and some others; about 2.8% of the full set was active somewhere.
Peg3 prom inh: reduces Peg3 promoter-driven luciferase expression in HeLa | 360,000 compounds, 1.7% hits | AID 588405 | inhibition, % at 20 µM | HeLa PEG-Prom luciferase reporter, luminescence, overnight;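 active = inhibition of at least 50% at 20 µM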
CF NFkB block: cystic fibrosis NF-kB activation inhibition | inhibition, % at 5 µM | 360,000 compounds, 0.86% hits | KKLEB NF-kB-GFP reporter, PAF-induced, GFP fluorescence overnight;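 active = at least 50% inhibition at 5 µM, scaled per plate between neutral and stimulator controls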;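 also: PAF is a Pseudomonas aeruginosa culture filtrate used as stimulus; plate controls were PAF-stimulated DMSO wells for no effect and unstimulated DMSO wells for full effect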
Beta2AR agonist: human beta-2 adrenergic receptor agonism by FAP; 340,000 compounds, 0.43% hits; P07550; response, % (no concentration beside the values); Am2.2-beta2AR cells, FAP receptor internalization, flow cytometry;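 active = response above a set limit, near 3 SD of response in nonfluorescent compounds, cut at about 42% in these data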
HIF-2a block: inhibitors of HIF-2a. 786-0 RCC cells HIF-2a reporter, luciferase luminescence, overnight. 360,000 compounds, 0.72% hits. AID 624352. inhibition, % at 18.8 µM;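 active = inhibition of the luminescence signal of 40% or more relative to plate controls, in a single-dose primary screen at 18.75 µM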
MITF TRPM1 inh: inhibitors of MITF-driven TRPM1 promoter in melanoma cells; SK-MEL-5 TRPM1 promoter luciferase, 24 h; inhibition, % at 12.5 µM; 330,000 compounds, 0.83% hits; AID 488899;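 active = mean inhibition across replicates of 60% or more, whatever share of single replicates reaches that level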
KKLEB tox: counter-screen for CF NF-kB inhibitors: cytotoxicity | KKLEB CF airway cells viability, ATPlite luminescence, overnight; active compounds read low; cells stimulated with P. aeruginosa culture filtrate | activity change (cytotoxicity), % at 5 µM | 360,000 compounds, 0.36% hits;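 active = corrected activity change at or below -50% at 5 µM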
Mdm2 MdmX conf: Mdm2/MdmX (human) interaction inhibition, confirmed; shares compounds with HIF-2a block; AID 504601; SaOS-2 split-luciferase Mdm2/MdmX complementation, luminescence; inhibition, % at 8 µM; 740 compounds, 99% hits;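 active = mean inhibition of the luminescence signal across two replicates at or above 26 percent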
HIF-2a inh conf: HIF-2a inhibition, single concentration confirmation | AID 651580 | inhibition, % at 18.8 µM | shares compounds with HIF-2a block | 786-0 RCC cells, HIF-2a luciferase reporter luminescence, overnight | 1,800 compounds, 56% hits;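 active = mean inhibition across four replicates of at least 40 percent at the single tested concentration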
HIF-1a cs: inhibits HIF-1a reporter, a counter-screen for HIF-2a inhibitors | 1,800 compounds, 72% hits | MiaPaCa-2 HIF-1a luciferase reporter, desferoxamine, overnight | inhibition, % at 18.8 µM | AID 651589 | shares compounds with HIF-2a block;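 active = mean inhibition of the reporter signal across four replicates at the single tested dose of 50% or more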
The depositor's hits bear a star; nt = no result given.

SMILES	Peg3 prom inh	CF NFkB block	Beta2AR agonist	HIF-2a block	MITF TRPM1 inh	KKLEB tox	HIF-2a inh conf	HIF-1a cs	others
O=C(NCc1ccc(F)cc1)Nc1nnc([C@H]2C[C@H](O)[C@@H](CO)O2)s1	-7	5	nt	5	nt	-10	nt	nt
CCC(C)c1ccc(OCc2ccc(C(=O)O)o2)cc1 (stereo not drawn)	41	-6	2	55*	5	-2	33	-66
Cc1nnc(SC(=O)N2c3ccccc3Sc3ccccc32)s1	99*	69*	9	19	76*	-58*	nt	nt	Mdm2 MdmX conf=103*
CC(=O)Nc1ccc(NC(=O)CSc2ncc(C(=O)Nc3ccc(F)cc3)c(=O)n2C)cc1	-58	-23	1	-71	15	9	nt	nt
C[C@@H]1CN([C@@H](C)CO)C(=O)c2cc(C#CC(C)(C)O)cnc2O[C@@H]1CN(C)C(=O)c1ccccc1F	-10	-1	nt	10	nt	-10	nt	nt
Cc1ccccc1CS(=O)(=O)c1nnc([C@H](CC(C)C)NC(=O)OC(C)(C)C)o1	96*	49	64*	69*	84*	-2	14	-5
CCc1ccc(-c2nc(CS(=O)CC(=O)NCc3ccco3)c(C)o2)cc1 (stereo not drawn)	46	-25	2	70*	35	16	22	69*
Cc1cc(C)c(C#N)c(Sc2nc(C)c([N+](=O)[O-])c(C)c2C#N)n1	98*	8	nt	90*	nt	-28	26	40
O=[N+]([O-])c1c(Nc2ccccc2O)cc(Cl)c2nonc12	100*	80*	105*	95*	106*	-6	98*	99*	Mdm2 MdmX conf=103*
NC(=O)c1sc2nc3c(c(-c4cccs4)c2c1N)CCCCC3	14	91*	1	34	-1	-51*	nt	nt	Mdm2 MdmX conf=95*
CCc1ccc(-c2nc(CSCC(=O)NCCCN3CCCC3=O)c(C)o2)cc1	14	0	3	45*	7	-11	-5	16
CCCCNS(=O)(=O)c1cccc(NC(=O)[C@@H]2O[C@H](CO)[C@@H](O)[C@H]2O)c1	11	-19	nt	7	nt	10	nt	nt
C[C@H](NC(=O)c1[nH]cnc1C(=O)N[C@@H](C)CO)c1ccccc1	2	-32	nt	3	nt	13	nt	nt
CCOc1ccc(C(=O)Nc2nnc(SCC(=O)NCC3CCCO3)s2)cc1 (stereo not drawn)	21	15	-3	55*	48	-36	59*	-1
CS(=O)(=O)c1ccc(S(=O)CC(=O)OCc2ccccc2)c([N+](=O)[O-])c1 (stereo not drawn)	110*	89*	44*	91*	83*	-45	52*	106*
Cc1nc(-c2ccc(F)cc2)c(CC(=O)N(C)CC(=O)Nc2ccccc2Cl)s1	-3	-11	3	7	-3	-2	nt	nt
COc1ccc2cc1Oc1ccc(cc1)CC1c3c(cc(OC)c4c3Oc3cc5c(cc3O4)CCNC5C2)CCN1C (stereo not drawn)	102*	44	32	54*	109*	-45	3	106*
CCC1=NN(C(=O)c2ccc(C)cc2)C(O)(c2ccc(Br)cc2)C1 (stereo not drawn)	-18	0	-5	-32	-22	9	nt	nt
COc1cc(/C=C2\CC(C(C)(C)C)C/C(=C\c3cc(OC)c(OC)c(OC)c3)C2=O)cc(OC)c1OC (stereo not drawn)	104*	-10	12	94*	84*	-8	nt	nt	Mdm2 MdmX conf=102*
N#Cc1ccccc1Cn1cc(/C=C/[N+](=O)[O-])c2ccccc21	106*	40	95*	96*	91*	-20	97*	105*
CC1(C(=O)Nc2ccc(Cl)c(C(F)(F)F)c2)Cc2c(-c3ccc(C(N)=O)cc3)ccnc2O1 (stereo not drawn)	29	-16	nt	29	nt	-8	nt	nt
O=C(CCCn1c(=S)[nH]c2ccccc2c1=O)N1CCN(c2cccc(Cl)c2)CC1	19	8	1	11	3	-28	nt	nt
CC1=C(C(=O)N2CCOCC2)CC(CC(=O)NCCCN(C)C)C(=O)N1Cc1ccc(F)cc1 (stereo not drawn)	-5	-9	nt	1	nt	7	nt	nt
O=C(O)CCSc1ncnc2sc(-c3ccccc3)cc12	25	7	19	91*	nt	-7	94*	84*
